Assay outcomes deposited in PubChem by Broad Institute.
FadD28 FP inh = inhibitors of Mycobacterium tuberculosis FadD28 bisubstrate binding; FadD28 bisubstrate probe binding, fluorescence polarization; inhibition, % at 12.5 µM; hit rate 0.22% among 360,000; AID 588549; in the data active = inhibition above about 8.5%, passing the limit was not always enough; inconclusive = no clear call, values can overlap the other calls
PfHsp40 yeast = compounds rescuing yeast from Plasmodium falciparum HSP40 toxicity | S. cerevisiae expressing PfHsp40, growth rescue, ATP luminescence | growth rescue, % at 12.5 µM | hit rate 0.68% among 340,000 | AID 504582; in the data active = growth rescue above about 28%, passing the limit was not always enough; inconclusive = no clear call, values can overlap the other calls;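 note: yeast W303a lacking pdr1 and pdr3 grown in galactose medium; growth measured after three days at 30 °C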
PrP UTR inh = suppresses PrP 5' UTR mRNA reporter expression; AID 488862; hit rate 0.35% among 340,000; cell-based PrP 5' UTR mRNA reporter, plate reader; inhibition, % (concentration not given with the values); in the data active = inhibition above about 52%; note: 0 = median of the neutral control wells
BioA inh = inhibitors of Mycobacterium tuberculosis BioA enzyme; purified M. tuberculosis BioA enzyme, plate reader; AID 602481; inhibition, % at 9.99 µM; hit rate 0.096% among 360,000; in the data active = inhibition above about 40%; inconclusive = no clear call, values can overlap the other calls
TcdB GH inh = blocks C. difficile toxin B glycohydrolase activity. TcdB glycohydrolase enzymatic assay, plate reader. AID 652162. hit rate 0.24% among 350,000. inhibition, % at 9.99 µM; in the data active = inhibition above about 10%
PrP UTR cherry = prion 5' UTR mRNA inhibition, cherry-pick retest; shares compounds with PrP UTR inh; cell-based prion protein 5' UTR reporter, plate reader; inhibition, % at 2.5 µM; hit rate 48% among 1,100; AID 504592; in the data active = inhibition above about 54%; inconclusive = no clear call, values can overlap the other calls
Numbers without * were called inactive; ? = inconclusive; nt = no result given; ! = a repeat was not active. Hits are enriched below; roughly 1.1% of the tested compounds scored in any of these assays.

SMILES | FadD28 FP inh | PfHsp40 yeast | PrP UTR inh | BioA inh | TcdB GH inh | PrP UTR cherry
C[C@@H]1CN([C@H](C)CO)C(=O)c2cc(NC(=O)C3CCCCC3)ccc2O[C@@H](C)CCCCO[C@@H]1CN(C)Cc1ccc(C(=O)O)cc1 | nt | nt | nt | -1 | -1 | nt
CN(C)c1ccc2c(c1)[C@@H]1C[C@@H](CC(=O)O)O[C@@H](CO)[C@@H]1O2 | nt | nt | nt | -2 | -35 | nt
CO[C@H]1CN(C)C(=O)c2ccc(NS(=O)(=O)c3ccccc3)cc2OC[C@@H](C)NC[C@@H]1C | nt | nt | nt | 0 | 0 | nt
O=C(COC(=O)c1ccc[nH]c1=O)Nc1ccc(N2CCCCC2)cc1 | -4 | 0 | 62* | 0 | -1 | ?
O=C(N[C@@H]1CC[C@H](CCn2cc(C3CC3)nn2)O[C@@H]1CO)c1cccnc1 | nt | nt | nt | 2 | 1 | nt
COc1ccc(NC(=O)N(C)C[C@H]2Oc3ccc(NC(=O)Nc4ccc(C(F)(F)F)cc4)cc3C(=O)N([C@H](C)CO)C[C@@H]2C)cc1 | -2 | -1 | 65* | -1 | -1 | -23
CC(C)(O)/C=C/C(=O)[C@](C)(O)C1[C@H](O)C[C@@]2(C)C3CC=C4C(C[C@H](O)[C@@H](O)C4(C)C)[C@]3(C)C(=O)C[C@]12C (some centres undefined) | -4 | 3 | 65* | -1 | nt | 75*
N/C(=N\OC(=O)c1ccccc1Cl)c1ccncc1 | -3 | 0 | -79 | nt | -5 | nt
C[C@H]1CN([C@@H](C)CO)S(=O)(=O)c2ccc(-c3ccccc3)cc2O[C@H]1CN(C)Cc1ccccc1C(=O)O | nt | nt | nt | 2 | 0 | nt
COc1ccc(C(=O)Nc2ccccc2C(=O)O)cc1NC(=O)C(c1ccccc1)c1ccccc1 | -25 | 2 | -14 | nt | 0 | nt
CCNC(=S)N/N=C/c1cn(Cc2ccc(F)cc2)c2ccccc12 | -2 | 3 | -14 | nt | -1 | nt
C[C@@H]1CN([C@@H](C)CO)S(=O)(=O)c2ccc(-c3ccccc3)cc2O[C@H]1CN(C)Cc1ccccc1C(=O)O | nt | nt | nt | 1 | 0 | nt
COc1ccc(S(=O)(=O)Nc2ccc3c(c2)CC(=O)N([C@H](C)CO)C[C@H](C)[C@H](CN(C)S(=O)(=O)c2c(C)noc2C)O3)cc1 | nt | nt | nt | 7 | 0 | nt
CCCC(C(=O)c1ccccc1)n1cncn1 (centres undefined) | 1 | -1 | -15 | 0 | nt | nt
O=C(C1CCCCC1)N1CCc2ccccc21 | 0 | -1 | -7 | 0 | 1 | nt
O=C1CC(N2CCN(c3ccc(F)cc3)CC2)C(=O)N1Cc1cccs1 (centres undefined) | -3 | 0 | -19 | 1 | nt | nt
COCCNC(=O)C1Nc2ccc(C(F)(F)F)cc2C2C=CCC12 (centres undefined) | -1 | -1 | -16 | -4 | 0 | nt
COc1ccccc1C1CC(=O)Oc2cc(OC)c(OC)c(OC)c21 (centres undefined) | -3 | -1 | 92* | 1 | -2 | -12
COc1cc2c(c(OC)c1OC)-c1ccc(O)cc1C(NC(C)=O)CC2 (centres undefined) | -1 | -2 | 73* | 1 | 0 | 87*
COc1ccccc1C(=O)Nc1ccc2c(c1)nc1n2CCN(Cc2ccccc2)C1 | -7 | 0 | 56* | 0 | 1 | -4
Cc1c(Cc2ccccc2)sc(/N=C/c2ccc3ccccc3c2)c1C(N)=O | -1 | 2 | 60* | nt | nt | 95*
CC(C)(C)OC(=O)C[C@@H]1C/C=C\C[C@H](CC(=O)N(CCO)Cc2ccccc2)C(=O)N[C@H](C(C)(C)C)COC1=O | -1 | -1 | 60* | 4 | 0 | 0
COc1ccccc1[C@H]1C(c2cccc(Cl)c2)=NN(c2ccccc2)[C@@H]1CO | 0 | 1 | 72* | 0 | nt | -5
CCOc1cc(/C=C\c2nc(O)c([N+](=O)[O-])c(=O)[nH]2)ccc1OC(C)C | -2 | -1 | -9 | -2 | 0 | nt
C[C@H]1CN([C@@H](C)CO)S(=O)(=O)c2ccc(C3=CCCCC3)cc2O[C@@H]1CN(C)S(C)(=O)=O | nt | nt | nt | 5 | 1 | nt
SMILES | FadD28 FP inh | PfHsp40 yeast | PrP UTR inh | BioA inh | TcdB GH inh | PrP UTR cherry
CCCC[C@@H](O)C1=C(COC)C[C@H]2C(=O)N(Cc3ccccc3)C(=O)[C@H]2[C@H]1CO | nt | nt | nt | nt | -7 | nt
O=C(C[C@@H]1CC[C@@H]2[C@H](COC[C@@H](O)CN2Cc2cccc(F)c2)O1)NCC1CCCCC1 | nt | nt | nt | 2 | 1 | nt
Cc1ccc(C(=O)O/N=C(\N)c2ccccn2)c(Cl)c1 | -4 | -4 | 81* | -1 | 1 | 94*
CN1C2CCC1/C(=C/c1ccccn1)C(=O)/C2=C\c1ccccn1 | -1 | 0 | 78* | -2 | 0 | 91*
Cn1ncnc2c(=O)n(C)c(=O)nc1-2 | ? | 0 | 96* | 0 | nt | 98*
CC(C)NC(=O)Nc1cccc2c1O[C@H](CN(C)S(=O)(=O)c1cn(C)cn1)[C@H](C)CN([C@@H](C)CO)C2=O | nt | nt | nt | -3 | 0 | nt
O=C(NCc1ccco1)c1ccc2c(c1)N(Cc1ccccc1)C(=O)CS2=O (centres undefined) | -4 | 0 | 61* | 1 | 1 | 15
COc1cccc(C(=O)O/N=C(\N)c2ccccn2)c1OC | -3 | 3 | 52* | -1 | 2 | ?
N/C(=N\OC(=O)c1ccc(Cl)cc1Cl)c1ccccn1 | -1 | -2 | 79* | 0 | nt | 55*
O=C(NC(=S)N1CCN(CCO)CC1)C12CC3CC(CC(C3)C1)C2 | -2 | -1 | 80* | 0 | 2 | 1
O=C(C[C@@H]1CC[C@@H]2[C@H](COC[C@@H](O)CN2C(=O)C2CCCC2)O1)NCc1ccncc1 | nt | nt | nt | 0 | -4 | nt
COc1ccc(S(=O)(=O)N(C)C[C@@H]2OCCCC[C@@H](C)Oc3ccc(NS(=O)(=O)c4c(C)noc4C)cc3C(=O)N([C@@H](C)CO)C[C@H]2C)cc1 | nt | nt | nt | 0 | 0 | nt
CCn1c(=O)c(C(=O)NCCCc2ccccc2)c(O)c2ccccc21 | -3 | 9 | -14 | 1 | 1 | nt
O=C(C[C@H]1C[C@H]2c3cc(NC(=O)c4cccnc4)ccc3O[C@H]2[C@@H](CO)O1)NCC1CC1 | nt | nt | nt | 17 | 0 | nt
CC(C)C#Cc1cnc2c(c1)C(=O)N([C@H](C)CO)C[C@H](C)[C@@H](CN(C)Cc1ccccc1)O2 | nt | nt | nt | 1 | 1 | nt
COc1cc([N+](=O)[O-])ccc1NC(=O)COC(=O)C=C(C)C | 0 | 3 | 61* | -2 | 0 | -22
Cc1ccc(-n2nnc(-c3nccs3)n2)cc1 | -3 | -2 | 77* | 0 | 2 | 62*
CCOC(=O)NC1CCc2cc(OC)c(OC)c(OC)c2-c2ccc(SC)c(=O)cc21 (centres undefined) | -2 | -2 | 58* | nt | 1 | 86*
COc1ccc(C(=O)NN(C)c2nc(C(F)(F)F)nc3ccccc23)cc1 | -3 | 1 | 71* | nt | 0 | 90*
Cc1ccc(S(=O)(=O)N[C@@H]2CC[C@@H](CCn3cc(-c4cccnc4)nn3)O[C@@H]2CO)cc1 | nt | nt | nt | 11 | 1 | nt
CCCNC(=O)C[C@H]1C[C@H]2c3cc(NC(=O)NC4CCCC4)ccc3O[C@H]2[C@H](CO)O1 | nt | nt | nt | -2 | 0 | nt
